Key:
[1] = target: T1, Serine/threonine-protein kinase DCLK2 (Homo sapiens) (UniProt Q8N568); conditions: at 1 µM
T1 sequence (whole entry): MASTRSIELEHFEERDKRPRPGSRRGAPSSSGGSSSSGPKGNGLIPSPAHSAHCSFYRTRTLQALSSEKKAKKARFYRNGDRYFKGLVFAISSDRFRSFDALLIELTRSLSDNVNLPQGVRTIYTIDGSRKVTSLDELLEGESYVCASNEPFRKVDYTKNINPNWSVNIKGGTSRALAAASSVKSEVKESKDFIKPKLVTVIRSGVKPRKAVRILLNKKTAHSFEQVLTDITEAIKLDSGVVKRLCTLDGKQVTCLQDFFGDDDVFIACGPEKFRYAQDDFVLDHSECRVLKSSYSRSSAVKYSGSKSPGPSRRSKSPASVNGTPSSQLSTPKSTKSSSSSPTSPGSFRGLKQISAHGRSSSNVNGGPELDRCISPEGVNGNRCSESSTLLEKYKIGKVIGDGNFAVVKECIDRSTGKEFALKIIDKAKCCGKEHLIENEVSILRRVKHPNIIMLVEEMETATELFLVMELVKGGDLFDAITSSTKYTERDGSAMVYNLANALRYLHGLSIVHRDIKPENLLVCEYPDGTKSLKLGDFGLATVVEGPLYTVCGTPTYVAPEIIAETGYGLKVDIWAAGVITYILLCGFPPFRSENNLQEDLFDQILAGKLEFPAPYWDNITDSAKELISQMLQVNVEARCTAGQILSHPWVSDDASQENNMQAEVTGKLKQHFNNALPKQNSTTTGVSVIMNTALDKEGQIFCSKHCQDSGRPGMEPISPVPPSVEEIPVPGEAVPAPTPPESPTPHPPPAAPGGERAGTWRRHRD

[2] = target: T1, Serine/threonine-protein kinase DCLK2 (Homo sapiens); conditions: at 10 µM
[3] = target: T2, Discoidin domain-containing receptor 2 (Homo sapiens) (UniProt Q16832); conditions: at 1 µM
T2 sequence (whole entry): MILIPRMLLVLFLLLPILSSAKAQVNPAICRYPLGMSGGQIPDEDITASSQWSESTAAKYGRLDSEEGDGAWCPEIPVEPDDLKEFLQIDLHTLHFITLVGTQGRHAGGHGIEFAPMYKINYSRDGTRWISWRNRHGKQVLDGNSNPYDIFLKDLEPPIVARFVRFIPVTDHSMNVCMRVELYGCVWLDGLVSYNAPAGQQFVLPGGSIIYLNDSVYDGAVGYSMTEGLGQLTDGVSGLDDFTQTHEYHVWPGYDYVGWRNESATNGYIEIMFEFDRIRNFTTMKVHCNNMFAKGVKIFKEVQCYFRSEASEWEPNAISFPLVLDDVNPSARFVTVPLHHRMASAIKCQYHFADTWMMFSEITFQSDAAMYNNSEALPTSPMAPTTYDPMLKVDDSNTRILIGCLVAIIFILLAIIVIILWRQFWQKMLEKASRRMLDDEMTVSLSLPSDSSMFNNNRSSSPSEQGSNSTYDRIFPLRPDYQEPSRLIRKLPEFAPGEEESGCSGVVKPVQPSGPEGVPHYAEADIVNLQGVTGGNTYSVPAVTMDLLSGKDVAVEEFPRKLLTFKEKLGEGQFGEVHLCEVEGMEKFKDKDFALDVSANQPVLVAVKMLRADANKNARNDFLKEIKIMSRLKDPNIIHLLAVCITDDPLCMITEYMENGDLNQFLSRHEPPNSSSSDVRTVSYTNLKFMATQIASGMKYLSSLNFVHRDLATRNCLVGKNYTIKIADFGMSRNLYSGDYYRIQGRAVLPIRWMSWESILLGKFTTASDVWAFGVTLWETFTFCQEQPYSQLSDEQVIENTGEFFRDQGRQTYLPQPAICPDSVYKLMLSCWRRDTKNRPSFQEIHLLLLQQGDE

[4] = target: T2, Discoidin domain-containing receptor 2 (Homo sapiens); conditions: at 10 µM
[5] = target: T3, Serine/threonine-protein kinase 17A (Homo sapiens) (UniProt Q9UEE5); conditions: at 1 µM
T3 sequence (whole entry): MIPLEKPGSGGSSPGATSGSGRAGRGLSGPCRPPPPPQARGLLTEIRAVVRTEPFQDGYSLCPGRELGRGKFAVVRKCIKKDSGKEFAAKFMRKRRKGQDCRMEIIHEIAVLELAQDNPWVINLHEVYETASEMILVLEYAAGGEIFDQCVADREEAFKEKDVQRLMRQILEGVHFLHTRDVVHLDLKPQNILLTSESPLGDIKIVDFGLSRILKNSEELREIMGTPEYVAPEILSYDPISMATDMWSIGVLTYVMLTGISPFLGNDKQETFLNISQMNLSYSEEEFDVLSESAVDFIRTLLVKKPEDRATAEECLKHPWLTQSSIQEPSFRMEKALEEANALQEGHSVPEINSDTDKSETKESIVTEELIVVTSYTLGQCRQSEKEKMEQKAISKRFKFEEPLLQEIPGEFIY

[6] = target: Death-associated protein kinase 1 (Homo sapiens) (UniProt P53355); conditions: at 10 µM
Chain of Death-associated protein kinase 1 (Homo sapiens) (P53355 whole entry, looked up): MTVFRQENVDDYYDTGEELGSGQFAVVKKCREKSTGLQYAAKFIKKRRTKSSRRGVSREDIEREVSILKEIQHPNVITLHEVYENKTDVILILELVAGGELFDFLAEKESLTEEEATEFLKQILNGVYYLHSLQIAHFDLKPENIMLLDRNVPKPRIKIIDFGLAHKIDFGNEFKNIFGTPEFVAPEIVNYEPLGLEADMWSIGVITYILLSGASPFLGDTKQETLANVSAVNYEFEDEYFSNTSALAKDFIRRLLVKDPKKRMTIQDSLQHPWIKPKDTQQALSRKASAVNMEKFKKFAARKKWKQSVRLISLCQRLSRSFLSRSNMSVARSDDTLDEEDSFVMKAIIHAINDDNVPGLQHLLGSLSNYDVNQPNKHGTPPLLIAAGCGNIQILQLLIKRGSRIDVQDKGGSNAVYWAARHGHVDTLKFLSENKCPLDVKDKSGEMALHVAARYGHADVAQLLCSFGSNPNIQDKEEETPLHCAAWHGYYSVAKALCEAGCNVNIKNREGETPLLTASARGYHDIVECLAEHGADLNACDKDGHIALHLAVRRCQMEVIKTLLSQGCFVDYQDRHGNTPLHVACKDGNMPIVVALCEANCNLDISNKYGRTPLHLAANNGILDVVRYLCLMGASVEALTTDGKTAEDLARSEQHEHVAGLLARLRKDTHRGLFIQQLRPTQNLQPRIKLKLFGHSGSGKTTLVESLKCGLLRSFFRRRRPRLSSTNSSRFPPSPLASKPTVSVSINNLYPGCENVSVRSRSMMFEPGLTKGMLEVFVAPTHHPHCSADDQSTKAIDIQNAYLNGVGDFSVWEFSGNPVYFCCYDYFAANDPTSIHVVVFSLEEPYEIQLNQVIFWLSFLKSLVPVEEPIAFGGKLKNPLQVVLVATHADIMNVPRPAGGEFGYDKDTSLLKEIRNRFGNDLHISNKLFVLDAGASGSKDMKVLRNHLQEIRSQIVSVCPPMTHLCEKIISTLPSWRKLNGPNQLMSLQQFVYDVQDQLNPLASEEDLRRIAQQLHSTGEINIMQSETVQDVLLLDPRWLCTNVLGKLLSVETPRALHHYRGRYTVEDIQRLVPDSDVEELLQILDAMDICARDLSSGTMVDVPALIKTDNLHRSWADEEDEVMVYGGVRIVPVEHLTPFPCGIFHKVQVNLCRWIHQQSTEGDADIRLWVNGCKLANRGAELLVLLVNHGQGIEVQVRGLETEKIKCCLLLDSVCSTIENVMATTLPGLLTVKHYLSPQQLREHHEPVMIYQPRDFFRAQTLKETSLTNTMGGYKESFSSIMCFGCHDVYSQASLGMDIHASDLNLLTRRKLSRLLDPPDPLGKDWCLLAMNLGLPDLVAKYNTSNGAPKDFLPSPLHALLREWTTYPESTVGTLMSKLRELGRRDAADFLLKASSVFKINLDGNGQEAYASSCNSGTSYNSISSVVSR

[7] = target: T4, Myotonin-protein kinase (Homo sapiens) (UniProt Q09013); conditions: at 10 µM
T4 sequence (whole entry): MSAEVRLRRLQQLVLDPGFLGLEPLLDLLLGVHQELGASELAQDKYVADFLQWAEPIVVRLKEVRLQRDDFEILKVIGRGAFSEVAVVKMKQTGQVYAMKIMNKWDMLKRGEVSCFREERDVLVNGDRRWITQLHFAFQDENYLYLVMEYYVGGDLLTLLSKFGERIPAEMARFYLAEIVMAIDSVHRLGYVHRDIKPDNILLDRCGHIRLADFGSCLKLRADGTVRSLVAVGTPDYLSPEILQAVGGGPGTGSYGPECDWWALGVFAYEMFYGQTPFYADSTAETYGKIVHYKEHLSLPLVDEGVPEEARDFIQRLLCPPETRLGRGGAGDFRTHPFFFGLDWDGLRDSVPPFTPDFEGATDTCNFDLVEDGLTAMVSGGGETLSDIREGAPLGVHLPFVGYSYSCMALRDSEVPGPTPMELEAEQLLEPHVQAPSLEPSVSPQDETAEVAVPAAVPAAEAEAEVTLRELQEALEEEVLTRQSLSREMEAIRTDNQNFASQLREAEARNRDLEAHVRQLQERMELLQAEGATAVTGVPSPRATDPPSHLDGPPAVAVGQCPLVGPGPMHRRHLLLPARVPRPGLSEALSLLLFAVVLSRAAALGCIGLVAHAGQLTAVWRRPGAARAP

[8] = target: T4, Myotonin-protein kinase (Homo sapiens); conditions: at 1 µM
[9] = target: Death-associated protein kinase 2 (Homo sapiens) (UniProt Q9UIK4); conditions: at 1 µM
Chain of Death-associated protein kinase 2 (Homo sapiens) (Q9UIK4 whole entry, looked up): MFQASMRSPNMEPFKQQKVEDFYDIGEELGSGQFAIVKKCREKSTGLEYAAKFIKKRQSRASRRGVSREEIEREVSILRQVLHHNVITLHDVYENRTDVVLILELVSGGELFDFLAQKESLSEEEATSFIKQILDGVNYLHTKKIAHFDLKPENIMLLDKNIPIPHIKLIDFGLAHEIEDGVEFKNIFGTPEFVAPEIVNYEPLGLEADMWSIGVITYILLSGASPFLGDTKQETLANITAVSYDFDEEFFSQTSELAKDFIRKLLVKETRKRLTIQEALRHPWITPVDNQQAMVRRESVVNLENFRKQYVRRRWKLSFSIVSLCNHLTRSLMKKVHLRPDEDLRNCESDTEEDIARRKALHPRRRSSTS

[10] = target: Death-associated protein kinase 2 (Homo sapiens) (UniProt Q9UIK4); conditions: at 10 µM

Q: With `c1ccc(-c2cnc(Nc3ccc(OCCN4CCCC4)cc3)s2)cc1` as the compound, how does the residual activity [1] read?
A: 108%

Q: What about the residual activity [2] of the same compound?
A: 54%

Q: What about the residual activity [3] of the same compound?
A: 100%

Q: And the residual activity [4]?
A: 48%

Q: What about the residual activity [5] of the same compound?
A: 31%

Q: How did the residual activity [6] turn out when `CCN1/C(=C/C(C)=O)Sc2ccc(OC)cc21` was run?
A: 79%

Q: And the residual activity [7]?
A: 70%

Q: `CCOC(=O)c1c(C)[nH]c(/C=C2\C(=O)Nc3ccccc32)c1C` was tested. Which residual activity [6] did it give?
A: 99%

Q: And the residual activity [5]?
A: 86%

Q: For `Fc1ccc(-c2nc3n(c2-c2ccncc2)CCS3)cc1`, which residual activity [6] is on record?
A: 93%

Q: And the residual activity [3]?
A: 83%

Q: And the residual activity [4]?
A: 35%

Q: And the residual activity [8]?
A: 87%

Q: What about the residual activity [7] of the same compound?
A: 96%

Q: For `O=C1Cc2c([nH]c3ccc([N+](=O)[O-])cc23)-c2ccccc2N1`, which residual activity [5] is on record?
A: 10%

Q: What does the source list for `CCCCc1c(-c2ccc(OC)cc2)[nH]c2nccnc12`?
A: residual activity [9]: 101%; residual activity [10]: 100%; residual activity [1]: 72%; residual activity [2]: 106%; residual activity [3]: 71%; residual activity [4]: 59%; residual activity [5]: 79%

— ChEMBL document CHEMBL2218924, “A broad activity screen in support of a chemogenomic map for kinase signalling research and drug discovery” (Biochem J, 2013)
